Laboratory results: PubChem BioAssay (NCATS)
Inconclusive results are not listed. Active and inactive are the calls of the source. The call rests on the fitted dose curve; in most records, active means well fitted cell-killing curve with a large enough effect; inconclusive means small, poorly fitted or top-dose-only effect; inactive means flat fitted curve, though single readings scatter.

Test: Cell Viability - LYMP2-015 (AID 971);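 further: cells exposed to compound for 24 h; 0% = DMSO only and full effect = 92 µM tetraoctylammonium bromide; nearly all actives have a fitted effect of over 55% in size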
Details: LYMP2-015 lymphoblastoid cell viability; series mostly up to 92.2 µM; activity change, negative = lower viability: at the top concentration
Description: NIH Chemical Genomics Center [NCGC]
NIH Molecular Libraries Screening Centers Network [MLSCN]
National Institutes of Environmental Health Sciences [NIEHS]
National Toxicology Program [NTP]
We have developed a 1536-well cell-based assay for quantitative high throughput screening (qHTS) against a number of cell lines to determine in vitro cytotoxicity of small molecules. This particular assay uses a human lymphoblastoid cell line (LYMP2-015) purchased from Coriell Institute for Medical Research.
NCGC Assay Protocol Summary:
The CellTiter-Glo luminescent cell viability assay (Promega) is a homogeneous method to measure the number of viable cells in culture. The end point readout of this assay is based on quantitation of intracellular ATP, an indicator of metabolic activity, using the luciferase reaction. Luciferase catalyzes the oxidation of beetle Luciferin to oxyluciferin and light in the presence of ATP. The luminescent signal is proportional to amount of ATP present.
Using the CellTiter-Glo luminescent cell viability assay, the amount of cellular ATP was measured in the lymphoblastoid cell line with complete culture medium following compound treatment for 24 hours. The assay was performed in opaque white Kalypsys 1536-well plates. In the screen, tetraoctylammonium bromide was used as positive control. Library compounds were measured for their ability to cause acute toxicity in the cell line, as reflected by a decrease in intracellular ATP levels, in a concentration-dependent manner. […] AC50 values were determined from concentration-response data modeled with the standard Hill equation.
qHTS protocol for CellTiter Glo lymphoblastoid cellular assay
[Step] [Parameter] [Value] [Description]
1. Reagent; 5 uL; 2500 lymphoblastoid cells/well
2. Time; 5 hr; 37 C incubation
4. Controls; 23 nL; Tetraoctylammonium bromide 6.4pM to 92 uM
5. Time; 24 hr; 37 C incubation
6. Reagent; 5 uL; CellTiter Glo reagent
7. Time; 30 min; Room Temperature
8. Detection; Luminescence; Viewlux plate reader
Keywords: cell viability, cytotoxicity, lymphoblastoid cell line, luminescence, NTPHTS, NTPHTS_NCGC, NIEHS, DSSTox, MLSMR, MLSCN, NIH Roadmap, qHTS, NCGC

SMILES	activity change, negative = lower viability
CNC(=O)N(c1ccccc1)c1ccccc1	-1.99% (inactive)
CC(=O)Nc1cccc(N)c1	-6.94% (inactive)
C=CCCC	-6.52% (inactive)
CC(=O)c1ccccc1[N+](=O)[O-]	-7.34% (inactive)
Cc1ccc([N+](=O)[O-])c(N)c1	-4.88% (inactive)
Cc1cc(C2(c3cc(C)c(O)cc3C)OS(=O)(=O)c3ccccc32)c(C)cc1O	-20.5% (inactive)
Cc1cccc2ccccc12	-31.4% (inactive)
FC(F)(F)c1ccccc1Cl	-1.3% (inactive)
COC(=O)CC#N	-21% (inactive)
C=C(C)C(N)=O	-6.12% (inactive)
CCOc1cccc(N)c1	-44.8% (inactive)
CCN(C(=O)N(CC)c1ccccc1)c1ccccc1	-3.12% (inactive)
CCCCCCCCCCCCOCC1CO1 (stereo not given)	-9.39% (inactive)
c1ccc2c(c1)ccc1ncccc12	1.89% (inactive)
CCCCCCCN	-13.3% (inactive)
CC=O	-1.62% (inactive)
Cc1ccco1	-1.41% (inactive)
NC(=O)NC(N)=O	-22.5% (inactive)
O=C(O)c1ccc(C(=O)O)cc1	-14.6% (inactive)
COc1ccc(N=[N+]([O-])c2ccc(OC)cc2)cc1	-14.5% (inactive)

SMILES	activity change, negative = lower viability
O=[N+]([O-])c1cccc(C(F)(F)F)c1	-12.7% (inactive)
CCCCN(CCO)CCCC	-9.54% (inactive)
CCCCCCC=O	4.36% (inactive)
Cc1c(N)cccc1[N+](=O)[O-]	-9.11% (inactive)
C1CCCC1	9.95% (inactive)
C=C(C)C(=O)OCC(C)O (stereo not given)	-8.86% (inactive)
CCN(CC)c1cccc(O)c1	-21.8% (inactive)
CCOC(=O)C(C)C(C)=O (stereo not given)	1.23% (inactive)
Cc1nc2ccc(Cl)cc2[nH]1	-5.63% (inactive)
COc1ccc(N)c(C)c1	-11.5% (inactive)
O=C(O)CN(CC(=O)O)CC(=O)O	1.45% (inactive)
Oc1c(Cl)ccc(Cl)c1Cl	-21.9% (inactive)
Cc1ccc2nc(-c3ccc(N)cc3)sc2c1S(=O)(=O)O	-15% (inactive)
C=C(C)C(=O)OCCCCCC	0.296% (inactive)
CCc1ccccc1	1.27% (inactive)
Cc1ccc(Cl)cc1	-1.33% (inactive)
COC(=O)CS	13.5% (inactive)
O=CNc1ccccc1	-16.6% (inactive)
CC/C=C/C#N	-10.3% (inactive)
CCCCC(=O)N(C)C	-9.65% (inactive)
